We go through 96 molecules from PubChem BioAssay AID1347076 (National Center for Advancing Translational Sciences (NCATS), 2019).

Screen size: about 400,000 compounds; about 13,000 (3.2%) were called active. Entries that show only a call come without a potency. Another 18% or so got no clear call; they are omitted. The call rests on the fitted dose curve; in most records, active means well fitted cell-killing curve with a large enough effect; inconclusive means small, poorly fitted or top-dose-only effect, or effect the other way; inactive means flat fitted curve, though single readings scatter. For the sample, actives were picked, then their nearest neighbours and some compounds at random.
Potency means the concentration at half of the fitted maximal effect.

This experiment can be described thus: qHTS assay for MDR1-selective chemotherapeutics: Primary screen using the drug-selected MDR subline cells KB-V1. Further: nearly all actives have a fitted effect of over 60% in size. The note with it: KB-V1 MDR cells viability, CellTiter-Glo, 72 h; series mostly up to 46.1 µM. The gist of the method:
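KB-V1 MDR subline cells in DMEM (phenol-red free, 10% FBS) exposed to compounds in qHTS concentration series for 72 h at 37 degrees C. Viability read by CellTiter-Glo luminescence; concentration-effect curves fitted after normalization and correction.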
(In general: qHTS replaces the single test concentration by a dilution series.)
Regarding `O=c1[nH]nc(CSCc2ccccc2Cl)[nH]1`, the Potency entry is “inactive”.

Take `COc1ccc(OC)c(NC(=O)CN(C)CCOc2ccc(Br)cc2)c1`: the Potency result was “inactive”.

Regarding `COc1ccc(NC(=O)c2cc(=O)[nH]c3ccccc23)cc1S(=O)(=O)N1CCOCC1`, the Potency result was “inactive”.

In the case of `COc1cc2c(cc1OC)C(C(=O)NCc1ccco1)C1c3ccccc3CCN1C2=O` (stereo unspecified), the Potency was 14.6 µM (active).

`CCNC(=O)C1(C)CCCN1C(=O)c1ccc(N(C)C)cc1` (stereo unspecified): the Potency result was “inactive”.

For `Cc1ccc(NC(=O)C2(N3CCC3=O)CCCCC2)cc1`, the Potency result is “inactive”.

In the case of `COc1ccc([N+](=O)[O-])cc1NC(=O)C(C)OC(=O)C1c2ccccc2Oc2ccccc21` (stereo unspecified), the Potency is 9.2 µM (active).

As to `CC1=C(C(=O)N2CCOCC2)CC(CC(=O)NCc2cccc3ccccc23)C(=O)N1CCC1=CCCCC1` (stereo unspecified), the Potency result is “inactive”.

Turning to `O=C(CSc1ccc(-c2ccco2)nn1)Nc1cccc(F)c1`, the Potency was 10.3 µM (active).

For `Cc1cc(C)cc(NC(=O)CCS(=O)(=O)c2cc3c4c(c2)CCN4C(=O)CC3)c1`, the Potency entry was “inactive”.

For `Cc1ccccc1NC(=O)Cc1nc(COC(=O)C(C)(C)Oc2ccc(Cl)cc2)cs1`, the Potency result was “inactive”.

For the molecule `O=C(c1cc(-c2ccc(F)cc2)on1)N1CCN(c2ccc(F)cc2)CC1`, the Potency entry was “inactive”.

Turning to `NCCCCC(C(=O)O)N(C(=O)OCc1ccccc1)C(=O)OCc1ccccc1` (stereo unspecified), the Potency result is “inactive”.

As to `CCOC(=O)c1cc2cc(C)ccc2[nH]1`, the Potency entry was “inactive”.

For the molecule `CC(=O)Nc1cncc(-c2ccccc2CO)n1`, the Potency entry is “inactive”.

Regarding `CC1(C(=O)NS(=O)(=O)c2cccc(F)c2)CCN1C(=O)Cc1ccc(Cl)cc1Cl` (stereo unspecified), the Potency result is “inactive”.

As to `Cc1ccccc1S(=O)(=O)NC(=O)C1(C)CCN1C(=O)Cc1ccc(Cl)cc1Cl` (stereo unspecified), the Potency entry was “inactive”.

Regarding `Cc1nnc(SCC(=O)NCc2ccccc2Cl)c2nn(-c3ccccc3)c(C)c12`, the Potency result was “inactive”.

`CSc1nc(N(C)NC(=O)c2cccc(C)c2)c2ccccc2n1`: the Potency was 0.206 µM (active).

With `COC(=O)c1ccc2c(=O)n(CCN3CCOCC3)c(SCC(=O)Nc3cccc(OC)c3)nc2c1`, the Potency entry was “inactive”.

As to `O=C(COc1ccccc1F)NC1CC1`, the Potency result was “inactive”.

Turning to `O=C(NCc1cccnc1)c1cccnc1Sc1ccc(Cl)cc1`, the Potency was 18.4 µM (active).

Consider `Cc1ccc(CNC(=O)c2c(-c3ccccc3)noc2C)cc1`, for which the Potency result was “inactive”.

Consider `Fc1ccc(CSc2nnc(-c3cc4c(s3)-c3ccccc3CC4)o2)cc1`, for which the Potency was 20.6 µM (active).

Turning to `O=C(c1cnn(-c2ccc(F)cc2)c1-n1cccc1)N1CCN(c2ccc(F)cc2)CC1`, the Potency is 23.1 µM (active).

Turning to `COc1cccc(-c2noc(C3CCCN(C(=O)c4ccc(F)cc4)C3)n2)c1` (stereo unspecified), the Potency result was “inactive”.

For `Cc1ccc2nc(COc3cccc(NC(=O)c4cccc(Cl)c4)c3)cc(=O)n2c1`, the Potency result is “inactive”.

As for `N#Cc1cccc(Nc2c3c(nc4ccccc24)CCCC3)c1`, the Potency result was “inactive”.

Take `O=c1oc2c(CN3CCCCC3)c(O)ccc2c2c1CCCCC2`: the Potency is 5.8 µM (active).

In the case of `CC1(C)OC(=O)C2=C(C[C@@H](C3CC3)O[C@H]2CCc2cccc(Cl)c2)O1`, the Potency result was “inactive”.

With `COc1ccc(CCNC(=O)Cn2c(=O)n(-c3ccccc3)c(=O)c3c(C)c(C)sc32)cc1OC`, the Potency entry is “inactive”.

As to `Cc1cc(C(=O)CSc2nc(N)cc(=O)[nH]2)c(C)n1Cc1ccco1`, the Potency result is “inactive”.

Consider `O=C1OCC2=C1C(c1ccc(Cl)cc1)c1cc3c(cc1O2)OCO3` (stereo unspecified), for which the Potency was 23.1 µM (active).

Turning to `O=C(NCCCNC(=O)c1ccccc1Cl)c1cnccn1`, the Potency entry was “inactive”.

Turning to `COC(=O)c1sc2ncccc2c1-n1c(C)ccc1C`, the Potency entry was “inactive”.

Consider `Cc1ccc2cccc([N+](=O)[O-])c2n1`, for which the Potency entry was “inactive”.

`O=C(NCc1ccc(Cl)cc1)NCc1ccc(Cl)cc1`: the Potency result is “inactive”.

For `CN(C)c1ccc(/C=N\Nc2ccc([N+](=O)[O-])cc2[N+](=O)[O-])cc1Cl`, the Potency entry is “inactive”.

Consider `CCn1c(SCC(=O)Nc2ccc3c(c2)OCCO3)nc2c(c1=O)SC(C)C2` (stereo unspecified), for which the Potency is 4.11 µM (active).

As for `C[C@H](CO)N1C[C@H](C)[C@@H](CN(C)C(=O)c2cccc(F)c2)Oc2cc(-c3cncnc3)ccc2S1(=O)=O`, the Potency entry was “inactive”.

With `Cc1cc(Br)ccc1NC(=O)CCCOc1cc(=O)n(C)c2ccccc12`, the Potency result was “inactive”.

With `OCCNc1nc(Nc2ccc(Cl)c(Cl)c2)nc2ccccc12`, the Potency was 9.2 µM (active).

With `CO[C@@H]1CN(C)C(=O)c2cc(NC(=O)Nc3cc(F)ccc3F)ccc2OC[C@H](C)N(C(=O)c2ccccn2)C[C@@H]1C`, the Potency result was “inactive”.

For the molecule `Cc1cccc(C(=O)NC2CCN(CC(=O)Nc3cccc(Cl)c3)CC2)c1`, the Potency result was “inactive”.

With `COc1ccc(NC(=O)C[C@H]2C(=O)N(CCc3ccccc3)C[C@@H]2C)cc1`, the Potency entry is “inactive”.

For the molecule `O=C(N=C1SC2CS(=O)(=O)CC2N1Cc1ccccc1)c1ccccc1` (stereo unspecified), the Potency result was “inactive”.

Regarding `Cc1c(C(=O)NC2CCCCC2)oc2ccccc12`, the Potency entry is “inactive”.

Consider `CC(C)Cn1cc(-c2cncc3nccn23)cn1`, for which the Potency result was “inactive”.

Consider `CC1CCN(C(=O)c2ccc(CSc3ccc(Cl)cc3)cc2)CC1`, for which the Potency was 18.4 µM (active).

On to `COc1cc2nc(C#Cc3nc4cc(OC)c(OC)cc4[nH]3)[nH]c2cc1OC`, for which the Potency result is “inactive”.

`CCCNC(=O)C(CC)n1nc(CC)n2c(cc3oc(C)cc32)c1=O` (stereo unspecified): the Potency result is “inactive”.

For the molecule `O=C(NCc1ccc(F)cc1)c1ccc2nc(N3CCCCC3)sc2c1`, the Potency result was “inactive”.

Turning to `COc1cc(NC(=O)Cn2nc(-c3ccc(C)c(C)c3)ccc2=O)cc(OC)c1`, the Potency result was “inactive”.

Consider `CO[C@H]1O[C@@H]2O[C@@]3(C)CC[C@@H]4[C@@H](C)CC[C@@H]([C@H]1C)[C@@]24OO3`, for which the Potency result was “inactive”.

`COCOc1cccc(CN2CCC(C)(Oc3ccc(SC)cc3)C2)c1` (stereo unspecified): the Potency entry was “inactive”.

For `COc1cc(OC)c(/C=C/c2ccnc3ccccc23)c(OC)c1`, the Potency entry was “inactive”.

`CCc1nc2c(OCCOc3ccccc3)cccn2c1N(C)C(=O)c1cccs1`: the Potency entry is “inactive”.

Turning to `Cc1ccc(-c2noc(CSc3nnnn3-c3ccccc3)n2)cc1`, the Potency entry is “inactive”.

Take `Cn1c(=O)c2c(-c3ccccc3Br)n(Cc3ccccc3)cc2n(C)c1=O`: the Potency entry was “inactive”.

Take `Cc1c(CN2CCC(C)CC2)c(=O)n(-c2ccccc2)n1C`: the Potency result was “inactive”.

In the case of `COCCCn1cc(CN2CC(N(C)C)CS2(=O)=O)nn1` (stereo unspecified), the Potency entry is “inactive”.

For `CC1(C(=O)NS(=O)(=O)Cc2cccc(Cl)c2)CCN1C(=O)Cc1ccc(Cl)cc1Cl` (stereo unspecified), the Potency result is “inactive”.

As to `CCN1CC(CN(C)Cc2nc(-c3ccc(Cl)cc3)no2)CC1=O` (stereo unspecified), the Potency is 16.4 µM (active).

As for `CCCCC[C@H](C)N1C[C@@H](COCc2ccccc2)Oc2cc(N3CCC[C@@H]3CO)ccc2S1(=O)=O`, the Potency result is “inactive”.

As to `COc1ccccc1-c1nnc2n1N=C(c1ccc(OC(F)F)c(OCC3CC3)c1)CS2`, the Potency entry is “inactive”.

Take `CCN(c1ncnc2c1cnn2-c1ccc(C)cc1)C1CCCCC1`: the Potency result is “inactive”.

`COc1ccc(C(C)C)cc1-c1ccc2nncn2c1`: the Potency result is “inactive”.

Consider `CN(C)c1ccc(/C=N/NC(=O)c2ccc(Cn3cc(Br)cn3)o2)cc1`, for which the Potency result was “inactive”.

As to `Oc1ccccc1-c1nc(/C=C/c2ccc(F)cc2)no1`, the Potency entry was “inactive”.

In the case of `CCCN(CC(=O)Nc1ccccc1OC)C(=O)CCC(=O)c1ccc(F)cc1`, the Potency was 10.3 µM (active).

As to `N#Cc1ccc(C2N=C(c3ccccc3)NO2)cc1` (stereo unspecified), the Potency was 18.4 µM (active).

With `O=C(NC1CCN(C(=S)Nc2ccc(Cl)cc2)CC1)C1CCCCC1`, the Potency entry was “inactive”.

For `O=C(CSc1ccc(-c2ccco2)nn1)NCc1ccc2c(c1)OCO2`, the Potency result was “inactive”.

As to `O=c1[nH]c(CCl)nc2cc(-c3ccc(Cl)cc3)sc12`, the Potency is 16.4 µM (active).

With `Brc1nc2ncnc(NCc3ccco3)c2[nH]1`, the Potency entry is “inactive”.

For the molecule `COCCNc1nc(N)c([N+](=O)[O-])c(NCCO)n1`, the Potency entry was “inactive”.

In the case of `Cc1ccc(-c2cnc(C(O)c3cccc(C)c3C)[nH]2)cc1` (stereo unspecified), the Potency entry is “inactive”.

Consider `Cc1cc(C)c(S(=O)(=O)NN=C2c3ccccc3[C@H]3Cc4csc[n+]4[C@@H]23)c(C)c1`, for which the Potency result is “inactive”.

Regarding `CCCc1nc2ccccc2c(=O)n1/N=C/c1ccc(O)c(O)c1`, the Potency result is “inactive”.

In the case of `CCN1C(=O)c2ccccc2S(=O)c2ccc(C(=O)NCc3ccc(F)cc3)cc21` (stereo unspecified), the Potency entry is “inactive”.

For the molecule `CC1(C)Cc2cccc(OCC(=O)N3CCN(c4ccc([N+](=O)[O-])cc4)CC3)c2O1`, the Potency is 2.59 µM (active).

On to `CC(=O)Nc1ccc(CNc2nc(NCCN(C)C)nc3cc(-c4ccccc4)sc23)cc1`, for which the Potency result was “inactive”.

Turning to `O=C(CCSc1ccccc1)N1CCN(c2ccccc2F)CC1`, the Potency result was “inactive”.

As for `O=C(/C=C/[C@H]1O[C@@H](n2cnc3c(NC(=O)c4ccccc4)ncnc32)[C@H](O)[C@@H]1O)NCc1ccccc1`, the Potency entry was “inactive”.

As for `CNc1cnc(-c2cc(OC)c(OC)c(OC)c2)cn1`, the Potency entry was “inactive”.

`O=C(NCCS(=O)(=O)N1CCN(c2ccccc2)CC1)c1cc(=O)c2ccccc2o1`: the Potency result is “inactive”.

Take `CCn1nccc1C(=O)Nc1ccc(Cl)c(Cl)c1`: the Potency result is “inactive”.

In the case of `CCCCN1CC(C)(C)[C@H](CC(=O)Nc2ccc(Br)cc2)C1=O`, the Potency entry was “inactive”.

In the case of `COc1cc(C(=O)NCCc2csc3nc(-c4ccccc4C)nn23)cc(OC)c1OC`, the Potency result was “inactive”.

`CC(=O)Nc1ccc(N2CCOCC2)c(C(=O)Nc2cccc(C)c2)c1`: the Potency result is “inactive”.

On to `Cc1cc(C)n(-c2nc(C(F)(F)F)nc3ccccc23)n1`, for which the Potency entry was “inactive”.

For the molecule `Cc1onc(-c2ccccc2)c1C(=O)NNC(=S)NC(=O)c1ccc(F)cc1`, the Potency result was “inactive”.

In the case of `CC1=C(C(=O)N(C(C)C)C(C)C)CC(CC(=O)NCC2CCCCC2)C(=O)N1Cc1ccccc1` (stereo unspecified), the Potency entry is “inactive”.

`Cc1onc(-c2ccc(F)cc2F)c1C(=O)Nc1cccc(C(F)(F)F)c1`: the Potency entry is “inactive”.

For the molecule `Cc1cc(Nc2ccc(Br)cc2)nc2ccccc12`, the Potency entry was “inactive”.

As to `COC(=O)C1=C(C)NC(=O)CC1c1ccccc1OC` (stereo unspecified), the Potency result is “inactive”.
